Test [1] in a line: Primary qHTS for Huh7 cytotoxicity: counterscreen for inhibitors of MERS-S pseudotyped particle cell entry (AID 1479147). In general terms: In qHTS, concentration-response curves come from the screen itself.
A short description of test [2]: Primary qHTS for inhibitors of MERS-S pseudo-typed particle cell entry (AID 1479149). Note: nearly all actives have a fitted effect of over 60% in size. Note: potency is the fitted concentration of half-maximal effect.
A short description of test [3]: Primary qHTS for Vero E6 cytotoxicity: counterscreen for inhibitors of SARS-S pseudo-typed particle cell entry (AID 1479150).
Test [4] can be described thus: Confirmatory qHTS for VERO E6 Cytotoxicity Assay: Counterscreen for SARS-CoV-2 CPE Assay (AID 1508605). Note: nearly all actives have a fitted effect of over 60% in size. Note: potency is the fitted concentration of half-maximal effect.
The nature of test [5]: Confirmatory qHTS for activators (rescue) of SARS-CoV-2 Cytopathic Effect (CPE) (AID 1508606). Note: potency is the fitted concentration of half-maximal effect; nearly all actives have a fitted effect of over 70% in size.

Records with an inconclusive call do not appear. Activity calls are given as the source filed them. Calls come from the whole dose curve.

On to `O=C1N=C(O)CN1/N=C/c1ccc(-c2ccc([N+](=O)[O-])cc2)o1`, for which the Potency result in test [1], in test [2] and in test [3] was “inactive” in each case.
For `CC(C(=O)O)c1cccc(C(=O)c2ccccc2)c1` (centres undefined), the Potency result in test [1], in test [2] and in test [3] was “inactive” each time.
As to `CCCCc1ncc(/C=C(\Cc2cccs2)C(=O)O)n1Cc1ccc(C(=O)O)cc1`, the Potency entry in test [1], in test [2] and in test [3] was “inactive” throughout.
In the case of `CN(C/C=C/C#CC(C)(C)C)Cc1cccc2ccccc12`, the Potency entry in test [1], in test [2] and in test [3] was “inactive” in each case.
Take `CC(C)C1CCC(C(=O)N[C@H](Cc2ccccc2)C(=O)O)CC1` (some centres undefined): the Potency entry in test [1], in test [2] and in test [3] was “inactive” throughout.
`Cc1cn([C@H]2C[C@H](N=[N+]=[N-])[C@@H](CO)O2)c(=O)[nH]c1=O`: the Potency entry in test [1], in test [2] and in test [3] was “inactive” throughout.
With `COc1ccccc1OCC(O)CN1CCN(CC(=O)Nc2c(C)cccc2C)CC1` (centres undefined), the Potency entry in test [1], in test [2] and in test [3] was “inactive” in each case.
Regarding `Cc1[nH]cnc1CN1CCc2c(c3ccccc3n2C)C1=O`, the Potency result in test [1], in test [2] and in test [3] was “inactive” in each case.
With `CN(C)CCOC(C)(c1ccccc1)c1ccccn1` (centres undefined), the Potency result in test [1], in test [2] and in test [3] was “inactive” in each case.
With `O=C(c1ccccc1)c1ccc2n1CCC2C(=O)O` (centres undefined), the Potency result in test [1], in test [2] and in test [3] was “inactive” each time.
Regarding `CCCCc1oc2ccccc2c1C(=O)c1cc(I)c(OCCN(CC)CC)c(I)c1`, the Potency entry in test [1], in test [3] and in test [4] was “inactive” in each case. In test [2], the Potency was 10 µM (active).
For the compound `Cc1nc2n(c(=O)c1CCN1CCC(c3noc4cc(F)ccc34)CC1)CCC[C@H]2O`, the Potency entry in test [1], in test [2] and in test [3] was “inactive” each time.
Take `Cc1onc(-c2ccccc2Cl)c1C(=O)N[C@@H]1C(=O)N2[C@@H]1SC(C)(C)[C@@H]2C(=O)O`: the Potency entry in test [1], in test [2] and in test [3] was “inactive” each time.
Consider `CN1CCC[C@@H]1Cc1c[nH]c2ccc(CCS(=O)(=O)c3ccccc3)cc12`, for which the Potency result in test [1], in test [2] and in test [3] was “inactive” each time.
Turning to `NS(=O)(=O)c1cc2c(cc1C(F)(F)F)NCNS2(=O)=O`, the Potency entry in test [1], in test [2] and in test [3] was “inactive” each time.
On to `COCCCC/C(=N\OCCN)c1ccc(C(F)(F)F)cc1`, for which the Potency result in test [1], in test [2] and in test [3] was “inactive” each time.
On to `CC(=O)CCCCn1c(=O)c2c(ncn2C)n(C)c1=O`, for which the Potency result in test [1], in test [2] and in test [3] was “inactive” throughout.
On to `CC(C)(C(=O)O)c1ccc(C(O)CCCN2CCC(C(O)(c3ccccc3)c3ccccc3)CC2)cc1` (centres undefined), for which the Potency result in test [1], in test [2] and in test [3] was “inactive” throughout.
As for `CC(c1cc2ccccc2s1)N(O)C(N)=O` (centres undefined), the Potency result in test [1], in test [2] and in test [3] was “inactive” throughout.
As to `Nc1ccc(O)c(C(=O)O)c1`, the Potency result in test [1], in test [2] and in test [3] was “inactive” throughout.
On to `CCCN(CCc1cccs1)[C@H]1CCc2c(O)cccc2C1`, for which the Potency result in test [1], in test [2] and in test [3] was “inactive” each time.
Regarding `CC(CN(C)C)CN1c2ccccc2CCc2ccccc21` (centres undefined), the Potency result in test [1], in test [3] and in test [4] was “inactive” each time.
As to `CCc1ccc(CCOc2ccc(CC3SC(=O)NC3=O)cc2)nc1` (centres undefined), the Potency result in test [1] and in test [3] was “inactive” throughout.
Regarding `C=C[C@H]1CN2CC[C@H]1C[C@@H]2[C@@H](O)c1ccnc2ccc(OC)cc12`, the Potency result in test [1] and in test [3] was “inactive” each time.
As for `CC(CN1c2ccccc2Sc2ccccc21)N(C)C` (centres undefined), the Potency entry in test [1], in test [3] and in test [4] was “inactive” in each case. Also, the Potency in test [5] is 11.2 µM (active).
Regarding `Fc1ccc([C@@H]2CCNC[C@H]2COc2ccc3c(c2)OCO3)cc1`, the Potency result in test [1] and in test [3] was “inactive” each time.
As for `CNCCCN1c2ccccc2CCc2ccccc21`, the Potency result in test [1], in test [3] and in test [4] was “inactive” each time.
Consider `COc1cc2c(cc1OC)C(=O)C(CC1CCN(Cc3ccccc3)CC1)C2` (centres undefined), for which the Potency entry in test [1] and in test [3] was “inactive” in each case.
`OCCN(CCO)c1nc(N2CCCCC2)c2nc(N(CCO)CCO)nc(N3CCCCC3)c2n1`: the Potency result in test [1] and in test [3] was “inactive” throughout.
On to `CC(=O)O[C@]1(C(C)=O)CC[C@H]2[C@@H]3C=C(Cl)C4=CC(=O)[C@@H]5C[C@@H]5[C@]4(C)[C@H]3CC[C@@]21C`, for which the Potency result in test [1] and in test [3] was “inactive” in each case.
As to `C[C@@H](O[C@H]1OCCN(Cc2n[nH]c(=O)[nH]2)[C@H]1c1ccc(F)cc1)c1cc(C(F)(F)F)cc(C(F)(F)F)c1`, the Potency entry in test [1] and in test [3] was “inactive” in each case.
For the compound `Nc1ncn([C@@H]2O[C@H](CO)[C@@H](O)[C@H]2O)c(=O)n1`, the Potency entry in test [1] and in test [3] was “inactive” in each case.
On to `Cc1ccccc1C(OCCN(C)C)c1ccccc1` (centres undefined), for which the Potency entry in test [1] and in test [3] was “inactive” each time.
On to `CN(C)CC/C=C1\c2ccccc2COc2ccccc21`, for which the Potency entry in test [1] and in test [3] was “inactive” throughout.
As to `Cc1ccc(O)c([C@H](CCN(C(C)C)C(C)C)c2ccccc2)c1`, the Potency entry in test [1] and in test [3] was “inactive” throughout.
Turning to `COc1ccc2nc(S(=O)Cc3ncc(C)c(OC)c3C)[nH]c2c1` (centres undefined), the Potency result in test [1] and in test [3] was “inactive” each time.
Turning to `CC/C(=C(\c1ccccc1)c1ccc(OCCN(C)C)cc1)c1ccccc1`, the Potency result in test [1] and in test [3] was “inactive” in each case. Further, the Potency in test [2] is 7.08 µM (active); in test [4], 10 µM (active).
`OC(CCN1CCCC1)(c1ccccc1)C1CCCCC1` (centres undefined): the Potency result in test [1] and in test [3] was “inactive” in each case.

The record behind these values is PubChem BioAssay (NCATS).
